Laboratory results from PubChem BioAssay (NCI).
This is part of a sample that, as a whole, favours compounds with a hit. Of some 83,000 tested, about 20% had one in any assay.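 Cell lines were cultured in 96-well plates, exposed to a single compound concentration, and assessed for percent growth 48 hours later.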 Unmarked numbers belong to inactive results. Calls of active or inactive are those of the source. How the source made its calls: active means growth percent below 10; inactive means the rest.

Legend:
Assay in all cases: NCI-60 one-dose screen, 48 h (100 = growth as untreated, 0 = no growth, -100 = all killed)
Conditions in all cases: 10 µM
NCI-H23 lung = tested on: NCI-H23 lung
NCI-H226 lung = tested on: NCI-H226 lung
HOP-62 NSCLC = tested on: HOP-62 NSCLC
NCI-H460 lung = tested on: NCI-H460 lung
HOP-92 NSCLC = tested on: HOP-92 NSCLC
NCI-H522 lung = tested on: NCI-H522 lung
A549/ATCC NSCLC = tested on: A549/ATCC NSCLC
786-0 renal = tested on: 786-0 renal
COLO 205 colon = tested on: COLO 205 colon
DU-145 prostate = tested on: DU-145 prostate
K-562 leukemia = tested on: K-562 leukemia
MALME-3M melanoma = tested on: MALME-3M melanoma
MDA-MB-231 breast = tested on: MDA-MB-231 breast
RXF 393 renal = tested on: RXF 393 renal
SF-268 CNS = tested on: SF-268 CNS
SF-295 CNS = tested on: SF-295 CNS
SF-539 CNS = tested on: SF-539 CNS
M14 melanoma = tested on: M14 melanoma
UACC-257 melanoma = tested on: UACC-257 melanoma

Structure (SMILES) | growth (NCI-H23 lung) | growth (NCI-H226 lung) | growth (HOP-62 NSCLC) | growth (NCI-H460 lung) | growth (HOP-92 NSCLC) | growth (NCI-H522 lung) | growth (A549/ATCC NSCLC) | growth (786-0 renal) | growth (COLO 205 colon) | growth (DU-145 prostate) | growth (K-562 leukemia) | growth (MALME-3M melanoma) | growth (MDA-MB-231 breast) | growth (RXF 393 renal) | growth (SF-268 CNS) | growth (SF-295 CNS) | growth (SF-539 CNS) | growth (M14 melanoma) | growth (UACC-257 melanoma)
O=C(CN1CCN(C(=O)c2ccccc2)CC1)Nc1ccccc1SCc1ccccc1 | 79% | 81.5% | 89.6% | 96.8% | 71.4% | 50.9% | 83.4% | 79.3% | 82.3% | 101% | 66% | 86.1% | 68.7% | 111% | 90.9% | 86.9% | 89.1% | 79.4% | 
CC(C)(C)OC(=O)N1CCc2c(sc3ncnc(N/N=C/c4ccc(Br)cc4)c23)C1 | 71.8% | 79% | 69% | 39.6% | 94.4% | 35.6% | 50.2% | 76.5% | 41% | 92.6% | 15.1% | 51.3% | 73.2% | 66.4% | 82.2% | 49% | 60.7% | 47.7% | 73.4%
CC(C1=C(CN(C(=O)Cc2cn(-c3ccccc3)nc2-c2ccc(Cl)cc2)C(C)C)Cc2ccccc21)c1ccccn1 (stereo unspecified) | 55.3% | 69.9% | 92.7% | 53.1% | 62.2% | 44.2% | 61% | 68.2% | 66.7% | 81% | 43.4% |  | 60.2% | 86.7% | 74.5% | 75.2% | 87.2% | 64.7% | 67.3%
CCn1c(SCCc2ccccc2)nnc1-c1nn(-c2ccc(Cl)cc2Cl)c(-c2ccc(Cl)cc2)c1C | 62.2% | 58% | 101% | 73.7% | 85% | 61.1% | 65.1% | 72.9% | 77.7% | 84.7% | 48.1% | 96% | 81.1% | 66% | 77.4% | 65.7% | 85.9% | 72.8% | 
COc1ccc2nc3cc(Cl)ccc3c(N)c2c1 | -93.9% (active) | 36.7% | -94.3% (active) | -75.2% (active) | 91.3% | -75.8% (active) | -73% (active) | -98.9% (active) | -87.6% (active) | -96.8% (active) | -60.6% (active) | -71.8% (active) | -94.1% (active) | -98.1% (active) | -85.7% (active) |  | -90.3% (active) | -95.6% (active) | -81.2% (active)
O=C1/C=C/[C@@H](O)[C@@H]2C[C@@H](O)C[C@H]2/C=C/CCC[C@H](C(F)(F)F)O1 | -30.8% (active) | -46.7% (active) | 33% | 59.2% | -2.27% (active) | -27.6% (active) | 33.4% | -11.6% (active) | -44.6% (active) | 28.2% | 20.7% | -10.9% (active) | -31.8% (active) | -28.8% (active) | 17.9% | 78% | 21.4% | 13.4% | 6% (active)
COc1cc(Cc2cc(-c3ccccc3)n[nH]c2=O)cc(OC)c1OC | 65.5% | 68.5% | 73% | 44.5% | 35.8% | 52.9% | 53.5% | 74.3% | 56.3% | 84.2% | 19.3% | 71.8% | 54.7% | 60% | 69.8% | 61.3% | 61.4% | 18.4% | 
Cc1ccc(C)c(COc2cc(NC(=O)c3ccc4c(c3)OCO4)ccc2N(C)S(C)(=O)=O)c1 | 9.96% (active) | 37% | 16.1% | -9.36% (active) | 23.1% | -15.9% (active) | 21.9% | 6.5% (active) | -68.3% (active) | -40.5% (active) | 13.3% |  | -10.8% (active) | -1.01% (active) | 20.8% | -4.18% (active) | -7.46% (active) | -34.2% (active) | 66.6%
